Myeloid diff MLP = induction of myeloid progenitor differentiation, primary screen, cell-based, flow cytometry, MLPCN library; hit rate 1% among 360,000; ER-HoxA9 myeloid progenitors, lysozyme-GFP differentiation; calls only at 10 µM;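 active = normalized GFP-positive differentiation at or above the plate's own cutoff, the solvent-only control mean plus 3 SD; inconclusive = no clear call, values can overlap the other calls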;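 also: cells exposed to compound for four days before flow analysis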
ABCB6 inh MLPCN = ABCB6 transporter inhibitors, primary screen, K562-ABCB6 cells, flow cytometry, MLPCN library | K562-ABCB6 porphyrin accumulation, 1 h; hits give low values | fluorescence ratio to DMSO, % at 10 µM | hit rate 0.19% among 360,000 | AID 602162, 2011;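 active = fluorescence ratio to DMSO below 75%, the collection mean minus 3 SD; inconclusive = too few cells collected in the well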;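 also: signal is porphyrin accumulated inside mitochondria; 100% equals median channel fluorescence of DMSO control wells; lower ratio means ABCB6 inhibition with less porphyrin fluorescence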
iPSC survival up = enhancers of single-cell hiPSC survival, primary screen, ATPlite luminescence; 100% = ROCK inhibitor wells, 0% = DMSO; survival enhancement, % at 20 µM; hit rate 0.044% among 360,000; in the data active = survival enhancement above about 18%;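 also: cells exposed to compounds for 16 hours before the ATP read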
MIN6 prolif = inducers of MIN6 beta-cell proliferation, primary screen, ATP luminescence, uHTS; hit rate 0.29% among 330,000; AID 2380, 2010; proliferation, % at 10 µM; MIN6 cells proliferation, ATPlite luminescence, 48 h; cells starved in 0.2% serum; 100% = growth in 10% serum;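 active = compounds whose signal lies at least 3.5 SD above the mean of all wells on their plate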;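 also: 0% = DMSO-treated cells in low-serum medium and 100% = 10% serum control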
H9c2 protect = cardioprotection against H2O2-induced cell death, primary screen, uHTS, H9c2 cells, ATPLite luminescence; H9c2 cardiomyocytes, H2O2 injury protection, 2 h; protection from H2O2 cell death, % at 20 µM; hit rate 0.63% among 360,000;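 active = compounds giving at least 50% protection of heart cells from peroxide-induced death in the single-dose screen, raw or plate-pattern-corrected value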;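 also: 0% = DMSO wells with peroxide and 100% = DMSO wells without peroxide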
* = called active by the depositor; i = inactive; u = inconclusive; x = no result given; + = active, no number; ! = repeats disagree. Sampled rows, rich in hits. Any-hit rate of the full collection: about 2.2%.

SMILES	Myeloid diff MLP	ABCB6 inh MLPCN	iPSC survival up	MIN6 prolif	H9c2 protect
C=CCNc1nc2ccccc2c(=O)[nH]1	i	99.0	-0.1	-2.9	25.3
C=CCn1c(SCC(=O)c2ccc(O)c(O)c2)nnc1-c1cccc(Cl)c1	i	91.0	-4.7	-1.8	54.6*
Cc1cc(SCC(=O)N/N=C/c2ccc(O)c(O)c2O)c(C)cc1Br	+	103.0	0.0	-4.9	40.6
C[C@H](O)[C@@H]1CN2CCc3c([nH]c4ccc(-c5ccc6c(c5)OCO6)cc34)[C@@H]2C[C@@H]1N(C)C(=O)Nc1ccc(F)cc1	i	99.0	-2.7	x	-24.0
COc1cc(/C=C/c2nc3ccccc3s2)cc(OC)c1O	+	107.0	0.2	-5.8	4.6
CCOc1ccc(NC(=O)C2=C(C)NC(=S)NC2c2ccc(O)c(OC)c2)cc1 (centres undefined)	i	99.0	-1.3	1.2	0.2
CCCCNc1nc(NCc2ccccc2)nc2ccccc12	+	95.0	-0.9	x	x
CC(=O)c1cccc(Nc2nc(-c3sc(N)nc3C)cs2)c1	i	113.0	-0.3	-2.5	70.4*
CCNc1nc(Oc2ccc(=O)n(C)n2)nc(N2CCOCC2)n1	i	94.0	-1.7	-0.3	-9.9
O=C(Nc1nc2c(s1)CN(Cc1ccccc1)CC2)c1cccc(S(=O)(=O)N2CCc3ccccc32)c1	+	105.0	-1.6	-4.4	5.9
COc1cc(-c2cnc3c(NC=O)cc(-c4ccsc4)cn23)cc(OC)c1OC	x	123.0	-0.6	x	56.1*
Nc1ncnc2c1ncn2[C@@H]1O[C@H](CNCC#Cc2ccccc2)[C@@H](O)[C@H]1O	+	100.0	-2.7	-2.0	-11.0
COc1cc(F)ccc1-c1csc(C(O)c2ccccc2)n1 (centres undefined)	i	99.0	0.5	x	-11.7
CC(=O)N1c2ccc(S(=O)(=O)N3CCC(C(=O)Nc4cccc(C)n4)CC3)cc2CC1C (centres undefined)	i	100.0	-0.6	-2.1	-13.7
O=C(Nc1ccc(S(=O)(=O)N2CCCCC2)cc1)C1CCN(C(=O)c2ccco2)CC1	+	94.0	0.8	-0.7	-0.6
NNC(=O)c1ccc(COc2cccc3cccnc23)cc1	+	93.0	-0.3	0.2	9.1
Cc1c(NC(=O)Cn2[nH]c(=O)c3ccccc3c2=O)c(=O)n(-c2ccccc2)n1C	i	101.0	-1.9	-3.6	64.3*
Cc1ccc(C(=O)OCC(=O)NCc2ccccc2)cc1S(=O)(=O)N1CCCCC1	i	96.0	0.6	3.3	-5.1
Cc1cc(C)nc(SCc2ccc(C(=O)N/N=C/c3ccncc3)cc2)n1	i	91.0	3.1	-1.6	-4.5
CC(C)/C=C1\CC/C(=C\c2ccc(N(C)C)cc2)C1=O	+	205.0	-0.8	0.0	-8.4
CC1(C(=O)NS(=O)(=O)c2cccc(C#N)c2)CCN1C(=O)Cc1ccc(-c2ccccc2)cc1 (centres undefined)	i	97.0	2.0	x	4.2
O=C(c1ccc(Br)cc1)N(Cc1nc2ccccc2c(=O)[nH]1)C1CCCC1	i	96.0	0.3	0.9	-16.4
Cc1cc(NC(=O)CSc2c(C)[nH]c3ccccc23)no1	+	99.0	-1.4	2.5	0.7
CCOC(=O)c1oc2ccc(S(=O)(=O)n3nc(-c4ccccc4)cc3N)cc2c1C	+	105.0	-1.0	-6.2	-36.3
CC(=O)c1ccc(-c2ccc(C(=O)Nc3nc(-c4ccccn4)cs3)o2)cc1	i	102.0	2.2	-3.1	99.2*
SMILES	Myeloid diff MLP	ABCB6 inh MLPCN	iPSC survival up	MIN6 prolif	H9c2 protect
Cc1ccc(C(=O)CCS(=O)(=O)c2ccc(Cl)cc2)cc1	+	103.0	-0.1	-6.9	-15.5
CCOc1ccccc1Nc1ncnc2ccccc12	i	91.0	12.3	-1.8	-12.2
COc1ccccc1N1CCN(c2cc(=O)n(Cc3ccc(F)cc3)c(=O)[nH]2)CC1	+	93.0	0.3	-1.8	14.3
Cc1cc(NC(=O)COC(=O)C(Cc2ccccc2)NC(=O)c2ccco2)no1 (centres undefined)	i	94.0	0.8	0.0	9.2
CCOC(=O)C1=c2/c(=C/c3ccncc3)c(N)c(C(=O)OC)n2C(=O)C(c2ccncc2)S1 (centres undefined)	i	88.0	1.0	-1.2	55.3*
O=C(Nc1nnc(-c2ccco2)o1)c1ccc2ccccc2c1	i	90.0	-0.1	-6.3	64.4*
Cc1ccc(OCc2nc3ccccc3n2C(C(=O)NC(C)(C)C)c2ccccc2)cc1 (centres undefined)	i	x	x	x	x
Cc1ccc(C(=O)Nc2nc(-c3ccccn3)cs2)o1	i	101.0	-0.4	-5.5	47.3
Cc1nc(NCc2ccccn2)c2c3c(sc2n1)CCCC3	+	132.0	-1.5	-0.4	-2.8
NC(=O)C1CCN(c2nc(-c3ccc(F)cc3)cs2)CC1	+	101.0	1.8	-1.3	-4.6
CC(NC(=O)c1ccc([N+](=O)[O-])o1)C12CC3CC(CC(C3)C1)C2 (centres undefined)	+	96.0	-0.3	-3.4	-8.8
CCOC(=O)c1c(-c2ccccc2)csc1NC(=S)N(CC)CC	i	89.0	4.2	x	-9.9
Cc1c(NC(=O)C(C)OC(=O)/C=C/c2ccco2)c(=O)n(-c2ccccc2)n1C (centres undefined)	i	101.0	-0.2	-1.6	-0.5
O=C(NCC1CCN(c2ccc(S(=O)(=O)N3CCOCC3)cc2)CC1)Nc1ccccc1F	i	96.0	-0.3	0.8	-0.8
CCN(CC)CCn1c2c(c(SCC(=O)Nc3cccc(C(C)=O)c3)nc1=O)CCCC2	i	101.0	0.4	-4.1	74.6*
O=C(N/N=C/c1ccccn1)c1cc(C2CC2)nc2ccccc12	i	99.0	-0.5	-2.0	55.4*
COc1ccc(CNc2cc(C)nc3ncnn23)c(OC)c1	+	101.0	0.1	-5.7	-16.2
O=C(CSc1nc2ccccc2c(=O)[nH]1)N1CCCCC1	i	97.0	3.9	3.8	70.9*
Cc1nn(CC2CCCCC2)c(N)c1-c1ccccc1	i	106.0	-3.2	-5.4	-12.4
C#Cc1cccc(C(=O)N2CCCC(CCC(=O)NCc3ccccc3F)C2)c1 (centres undefined)	i	94.0	0.4	-2.7	-1.6
COc1cc(O)c(C=NN2C(=O)CSC2=S)c(OC)c1	i	98.0	0.5	x	62.3*
COc1ccccc1NC(=O)NN1CCCCC1	i	97.0	-0.2	0.0	-3.3
CC(=O)Nc1ccc(NC(=O)c2cccc(S(=O)(=O)N(C)C3CCCCC3)c2)cc1	i	100.0	0.4	-3.4	2.8
